Data as given in publication PMC7862700, “An all-to-all approach to the identification of sequence-specific readers for epigenetic DNA modifications on cytosine”.

Assays:
Assay in all cases: DAPPL (digital affinity profiling via proximity ligation, sequencing); 10 mM Tris-HCl pH 7.5, 50 mM NaCl, 1 mM DTT, 4% glycerol, room temperature, 30 min; GST-TFs on glutathione beads, 16-mer random dsDNA library, 0.1% formaldehyde crosslink after washing; high values mean tight binding
Conditions in all cases: protein: recombinant; tags: N-terminal GST; dsDNA, one strand shown
ERF = target: T1, ERF (Homo sapiens, UniProt P50548 1-548)
T1 sequence: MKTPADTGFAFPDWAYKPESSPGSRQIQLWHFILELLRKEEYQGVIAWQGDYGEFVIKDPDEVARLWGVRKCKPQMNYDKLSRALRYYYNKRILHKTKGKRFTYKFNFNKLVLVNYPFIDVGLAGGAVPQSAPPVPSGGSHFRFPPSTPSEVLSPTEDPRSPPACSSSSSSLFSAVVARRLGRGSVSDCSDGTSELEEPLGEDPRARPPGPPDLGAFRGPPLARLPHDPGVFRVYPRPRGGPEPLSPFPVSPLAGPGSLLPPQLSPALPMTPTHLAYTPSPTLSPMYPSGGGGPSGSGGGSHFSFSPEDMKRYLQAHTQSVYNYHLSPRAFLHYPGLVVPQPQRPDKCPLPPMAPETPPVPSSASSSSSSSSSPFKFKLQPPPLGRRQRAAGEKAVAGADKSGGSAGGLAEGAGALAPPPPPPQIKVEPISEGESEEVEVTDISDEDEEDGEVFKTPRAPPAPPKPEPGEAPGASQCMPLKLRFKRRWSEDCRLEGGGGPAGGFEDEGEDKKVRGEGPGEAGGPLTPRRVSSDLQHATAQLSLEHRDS
Summary of the method: (§1)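 The binding signal reported is, for every hexamer, its read frequency for a factor over its read frequency for the tag-only sample. Reads came from pools of yeast-expressed, GST-fused human transcription factors on glutathione beads, barcoded with DNA and mixed with that sample, which were incubated with 200 nmole of a random double-stranded 16-mer DNA library in Tris/NaCl/DTT/glycerol buffer at room temperature for 30 min. After washing, the pools were crosslinked with 0.1% formaldehyde, proximity-ligated with BsaI/T4 ligase for 1 h at 37 °C, PCR-amplified and sequenced on an Illumina NextSeq500.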

ETV3L = target: T2, ETV3L (Homo sapiens, UniProt Q6ZN32 1-361)
T2 sequence: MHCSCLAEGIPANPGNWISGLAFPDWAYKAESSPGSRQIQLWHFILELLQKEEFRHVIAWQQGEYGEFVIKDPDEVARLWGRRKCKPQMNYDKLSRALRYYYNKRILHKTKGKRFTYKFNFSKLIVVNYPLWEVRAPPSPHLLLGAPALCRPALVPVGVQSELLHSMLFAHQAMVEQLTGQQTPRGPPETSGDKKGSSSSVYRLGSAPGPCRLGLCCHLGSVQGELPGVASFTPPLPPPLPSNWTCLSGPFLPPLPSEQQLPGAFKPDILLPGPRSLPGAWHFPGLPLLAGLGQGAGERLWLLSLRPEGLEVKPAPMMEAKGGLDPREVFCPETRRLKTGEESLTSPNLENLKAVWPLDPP
Summary of the method: as §1

ETS2 = target: T3, ETS2 (Homo sapiens, UniProt P15036 1-469)
T3 sequence: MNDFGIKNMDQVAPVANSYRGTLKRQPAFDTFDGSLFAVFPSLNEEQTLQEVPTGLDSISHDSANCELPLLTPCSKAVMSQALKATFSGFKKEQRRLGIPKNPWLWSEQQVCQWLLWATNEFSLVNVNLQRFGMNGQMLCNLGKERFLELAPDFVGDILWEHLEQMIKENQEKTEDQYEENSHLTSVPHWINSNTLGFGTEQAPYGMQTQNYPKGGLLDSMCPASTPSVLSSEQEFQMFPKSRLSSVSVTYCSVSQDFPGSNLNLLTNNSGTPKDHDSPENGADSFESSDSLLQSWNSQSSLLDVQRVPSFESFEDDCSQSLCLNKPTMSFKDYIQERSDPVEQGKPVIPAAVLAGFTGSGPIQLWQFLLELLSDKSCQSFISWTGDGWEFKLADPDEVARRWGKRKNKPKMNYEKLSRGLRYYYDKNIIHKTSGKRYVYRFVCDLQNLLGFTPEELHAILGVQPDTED
Summary of the method: as §1

SPDEF = target: T4, SPDEF (Homo sapiens, UniProt O95238 1-335)
T4 sequence: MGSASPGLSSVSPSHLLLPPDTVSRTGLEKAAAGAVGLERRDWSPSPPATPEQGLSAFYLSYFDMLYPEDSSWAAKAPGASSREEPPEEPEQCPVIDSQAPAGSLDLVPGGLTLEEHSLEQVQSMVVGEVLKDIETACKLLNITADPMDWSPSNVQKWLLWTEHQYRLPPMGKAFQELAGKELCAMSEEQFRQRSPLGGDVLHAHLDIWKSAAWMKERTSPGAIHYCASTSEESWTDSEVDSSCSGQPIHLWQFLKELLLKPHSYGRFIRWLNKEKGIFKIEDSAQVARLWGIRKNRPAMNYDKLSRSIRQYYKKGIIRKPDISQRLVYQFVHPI
Summary of the method: as §1

ETV7 = target: T5, ETV7 (Homo sapiens, UniProt Q9Y603 1-341)
T5 sequence: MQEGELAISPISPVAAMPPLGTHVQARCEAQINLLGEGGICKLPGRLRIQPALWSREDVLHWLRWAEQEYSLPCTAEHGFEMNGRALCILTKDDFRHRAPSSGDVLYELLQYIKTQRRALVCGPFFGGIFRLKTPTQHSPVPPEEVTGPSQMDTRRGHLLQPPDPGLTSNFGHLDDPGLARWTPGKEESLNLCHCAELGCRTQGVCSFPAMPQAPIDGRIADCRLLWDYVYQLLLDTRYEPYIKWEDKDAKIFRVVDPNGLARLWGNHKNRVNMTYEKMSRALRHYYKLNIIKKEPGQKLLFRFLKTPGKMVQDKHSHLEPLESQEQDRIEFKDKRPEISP
Summary of the method: as §1

ELF5 = target: T6, ELF5 (Homo sapiens, UniProt Q9UKW6-2 1-255)
T6 sequence: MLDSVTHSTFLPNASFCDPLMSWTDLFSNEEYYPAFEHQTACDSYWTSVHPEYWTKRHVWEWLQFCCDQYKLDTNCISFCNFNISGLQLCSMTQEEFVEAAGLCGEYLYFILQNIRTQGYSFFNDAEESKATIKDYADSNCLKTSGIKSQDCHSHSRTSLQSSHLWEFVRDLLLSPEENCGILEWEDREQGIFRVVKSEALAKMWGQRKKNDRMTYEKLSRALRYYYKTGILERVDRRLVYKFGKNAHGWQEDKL
Summary of the method: as §1

ETV3 = target: T7, ETV3 (Homo sapiens, UniProt P41162-2 1-143)
T7 sequence: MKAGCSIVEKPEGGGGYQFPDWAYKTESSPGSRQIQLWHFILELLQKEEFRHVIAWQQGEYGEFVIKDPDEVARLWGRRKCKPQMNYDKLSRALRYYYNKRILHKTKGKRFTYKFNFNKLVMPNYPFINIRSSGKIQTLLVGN
Summary of the method: as §1

ETV6 = ETV6 (Homo sapiens, UniProt P41212 1-452)
ETV6, sequence (P41212 whole entry): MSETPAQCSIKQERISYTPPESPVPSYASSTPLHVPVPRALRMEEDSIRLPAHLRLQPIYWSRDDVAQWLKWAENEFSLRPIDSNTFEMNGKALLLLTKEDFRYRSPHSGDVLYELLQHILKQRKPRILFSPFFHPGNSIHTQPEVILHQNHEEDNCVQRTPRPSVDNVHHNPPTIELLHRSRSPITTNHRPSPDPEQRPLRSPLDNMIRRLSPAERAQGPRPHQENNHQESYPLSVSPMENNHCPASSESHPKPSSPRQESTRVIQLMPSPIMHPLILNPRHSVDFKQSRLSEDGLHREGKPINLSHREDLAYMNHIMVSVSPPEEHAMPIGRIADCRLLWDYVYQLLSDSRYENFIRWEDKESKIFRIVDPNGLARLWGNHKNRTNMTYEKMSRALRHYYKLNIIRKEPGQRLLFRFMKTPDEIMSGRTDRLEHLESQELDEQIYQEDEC
Summary of the method: as §1

CCACTT
binding signal (ERF): 1.9 fold enrichment (6-mer frequency, TF over GST control) | binding signal (ETV3L): 1.79 fold enrichment (6-mer frequency, TF over GST control) | binding signal (ETS2): 1.84 fold enrichment (6-mer frequency, TF over GST control) | binding signal (SPDEF): 1.69 fold enrichment (6-mer frequency, TF over GST control) | binding signal (ETV7): 1.78 fold enrichment (6-mer frequency, TF over GST control) | binding signal (ELF5): 1.89 fold enrichment (6-mer frequency, TF over GST control) | binding signal (ETV3): 1.97 fold enrichment (6-mer frequency, TF over GST control) | binding signal (ETV6): 1.85 fold enrichment (6-mer frequency, TF over GST control)

TTGAAA
binding signal (ERF): 1.13 fold enrichment (6-mer frequency, TF over GST control) | binding signal (ETV3L): 1.23 fold enrichment (6-mer frequency, TF over GST control) | binding signal (ETS2): 1.24 fold enrichment (6-mer frequency, TF over GST control) | binding signal (SPDEF): 1.07 fold enrichment (6-mer frequency, TF over GST control) | binding signal (ETV7): 1.19 fold enrichment (6-mer frequency, TF over GST control) | binding signal (ELF5): 1.03 fold enrichment (6-mer frequency, TF over GST control) | binding signal (ETV3): 1.17 fold enrichment (6-mer frequency, TF over GST control) | binding signal (ETV6): 1.09 fold enrichment (6-mer frequency, TF over GST control)

ATCGCC
binding signal (ERF): 1.27 fold enrichment (6-mer frequency, TF over GST control) | binding signal (ETV3L): 1.32 fold enrichment (6-mer frequency, TF over GST control) | binding signal (ETS2): 1.3 fold enrichment (6-mer frequency, TF over GST control) | binding signal (SPDEF): 1.12 fold enrichment (6-mer frequency, TF over GST control) | binding signal (ETV7): 1.03 fold enrichment (6-mer frequency, TF over GST control) | binding signal (ELF5): 1.25 fold enrichment (6-mer frequency, TF over GST control) | binding signal (ETV3): 1.14 fold enrichment (6-mer frequency, TF over GST control) | binding signal (ETV6): 1.28 fold enrichment (6-mer frequency, TF over GST control)

CCCGAA
binding signal (ERF): 1.48 fold enrichment (6-mer frequency, TF over GST control) | binding signal (ETV3L): 1.35 fold enrichment (6-mer frequency, TF over GST control) | binding signal (ETS2): 1.37 fold enrichment (6-mer frequency, TF over GST control) | binding signal (SPDEF): 1.31 fold enrichment (6-mer frequency, TF over GST control) | binding signal (ETV7): 1.26 fold enrichment (6-mer frequency, TF over GST control) | binding signal (ELF5): 1.32 fold enrichment (6-mer frequency, TF over GST control) | binding signal (ETV3): 1.33 fold enrichment (6-mer frequency, TF over GST control) | binding signal (ETV6): 1.36 fold enrichment (6-mer frequency, TF over GST control)

ACCCTT
binding signal (ERF): 1.2 fold enrichment (6-mer frequency, TF over GST control) | binding signal (ETV3L): 1.21 fold enrichment (6-mer frequency, TF over GST control) | binding signal (ETS2): 1.1 fold enrichment (6-mer frequency, TF over GST control) | binding signal (SPDEF): 1.2 fold enrichment (6-mer frequency, TF over GST control) | binding signal (ETV7): 1.1 fold enrichment (6-mer frequency, TF over GST control) | binding signal (ELF5): 1.19 fold enrichment (6-mer frequency, TF over GST control) | binding signal (ETV3): 1.19 fold enrichment (6-mer frequency, TF over GST control) | binding signal (ETV6): 1.15 fold enrichment (6-mer frequency, TF over GST control)

AATCTT
binding signal (ERF): 1.26 fold enrichment (6-mer frequency, TF over GST control) | binding signal (ETV3L): 1.38 fold enrichment (6-mer frequency, TF over GST control) | binding signal (ETS2): 1.41 fold enrichment (6-mer frequency, TF over GST control) | binding signal (SPDEF): 1.27 fold enrichment (6-mer frequency, TF over GST control) | binding signal (ETV7): 1.31 fold enrichment (6-mer frequency, TF over GST control) | binding signal (ELF5): 1.43 fold enrichment (6-mer frequency, TF over GST control) | binding signal (ETV3): 1.31 fold enrichment (6-mer frequency, TF over GST control) | binding signal (ETV6): 1.31 fold enrichment (6-mer frequency, TF over GST control)
